# Screens from PubChem BioAssay.
# Many of the other results were omitted from the sample, so hits are more common in it than they were.
# ST2 inh – IL1RL1 inhibition. inhibition, % for hits at 17 µM. AlphaLISA ST2-Fc/biotin-IL-33 interaction, 1 h. Q01638. 2.3% of 78,000 active; in the data active = inhibition above about 30%
# Target sequence (Q01638 whole entry, looked up): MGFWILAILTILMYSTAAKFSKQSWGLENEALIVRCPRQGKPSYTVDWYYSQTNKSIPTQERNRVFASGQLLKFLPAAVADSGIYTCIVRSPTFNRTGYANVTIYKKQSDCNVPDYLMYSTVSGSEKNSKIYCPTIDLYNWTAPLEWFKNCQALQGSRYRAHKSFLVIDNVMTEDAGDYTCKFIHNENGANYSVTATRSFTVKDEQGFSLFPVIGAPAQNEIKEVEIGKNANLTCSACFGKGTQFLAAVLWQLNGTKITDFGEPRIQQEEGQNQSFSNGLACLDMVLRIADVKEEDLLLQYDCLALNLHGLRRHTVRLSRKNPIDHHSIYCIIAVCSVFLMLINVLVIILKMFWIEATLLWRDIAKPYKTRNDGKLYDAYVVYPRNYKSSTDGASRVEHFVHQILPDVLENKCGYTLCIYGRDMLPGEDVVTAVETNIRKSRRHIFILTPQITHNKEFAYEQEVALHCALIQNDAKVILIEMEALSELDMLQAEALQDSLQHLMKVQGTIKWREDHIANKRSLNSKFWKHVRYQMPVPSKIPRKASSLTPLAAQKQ
# Numbers without * were called inactive; i = inactive.
SMILES,ST2 inh
CCCCOC(=O)Nc1ccc(N(C)C)cc1,42%*
CN(C)c1ccc(C(C2=C(O)CC(C)(C)CC2=O)C2C(=O)CC(C)(C)CC2=O)cc1 (configuration not stated),i
Cc1oc(C(=O)O)cc1CN1CCCC1,i
O=C(CN1C(=O)/C(=C\c2cccc(Cl)c2)Sc2ccccc21)NCCN1CCCC1,i
COC(=N)CN1C(=O)c2ccccc2S1(=O)=O,i
CC1=NN(c2cccc(Br)c2)C(=O)/C1=C/c1ccc(-c2ccc3c(c2)C(=O)OC3)o1,i
O=C(c1cccc(F)c1)N(c1ccc(F)cc1)C1C=CS(=O)(=O)C1 (configuration not stated),i
O=[N+]([O-])c1ccc(S(=O)(=O)N2CCN(CCCc3ccccc3)CC2)cc1,34%*
COc1ccc(C2C(C(=O)Nc3cc(C)on3)c3cc(OC)c(OC)cc3C(=O)N2C)cc1 (configuration not stated),i
CCOc1ccccc1C1C(C(=O)OCCSCC)=C(C)NC2=C1C(=O)CC(C)(C)C2 (configuration not stated),i
COc1ccc(NC(=O)CCS(=O)(=O)c2cccc3cccnc23)cc1OC,i
O=c1[nH]c2c(s1)C(c1ccc(Cl)cc1)C1C3CCC(C3)C1S2 (configuration not stated),i
CCc1ccc(S(=O)(=O)N2CCSC2c2ccccc2OC)cc1 (configuration not stated),i
CC1=NN(c2cccc(Cl)c2)C(=O)/C1=C\c1ccc(-c2cc([N+](=O)[O-])ccc2O)o1,91%*
C=C1CN=C(N(C(C)=O)c2ccccn2)S1,i
O=C1C(=Cc2ccc(-c3ccc(Cl)c([N+](=O)[O-])c3)o2)C(=O)c2ccccc21,i
Oc1ccc(-c2csc(Nc3ncccn3)n2)cc1O,44%*
Cc1nc(-c2ccc(C(=O)N3CCCC3C(=O)NCc3ccccc3)cc2)no1 (configuration not stated),i
COc1ccc(OC)c(-c2cc(C(=O)Nc3sc4c(c3C(N)=O)CCC(C)C4)no2)c1 (configuration not stated),i
CCc1cccc(CC)c1NS(=O)(=O)c1cccc2cccnc12,i
Nc1c(C(=O)Nc2cccc(C(F)(F)F)c2)sc2nc3c(cc12)CCCCC3,42%*
COc1cc(NC(=O)C(C(C)C)N2C(=O)c3ccccc3C2=O)c(OC)cc1Cl (configuration not stated),41%*
O=C(NCCc1nc2cccnc2n1C1CCCCC1)NC1CCCCC1,i
CCSC1=N/C(=C\c2ccc(C)s2)C(=O)S1,57%*
N#Cc1cccc(NC(=O)N[C@H]2CO[C@H]3[C@@H]2OC[C@@H]3Nc2nccc(C3CCCC3)n2)c1,i
SMILES,ST2 inh
COc1ccc(S(=O)(=O)Nc2ccccc2C)cc1,i
O=C1CCN(c2cccc(Cl)c2)N1,i
O=C1CC(Nc2ccccc2)C(=O)N1c1ccc(Br)cc1 (configuration not stated),i
Cc1cc(N(C)C)nc(Nc2ccc(NC(=O)CC3CCCC3)cc2)n1,i
Cc1ccoc1C(=O)N1CCC(CCC(=O)NCc2cccc(Cl)c2)CC1,i
COc1ccc2c(c1)CN(c1ccc(C(=O)O)cc1)CO2,i
O=[N+]([O-])c1cccc(Nc2ccccc2)c1,33%*
COc1ccc(C2=NN(S(=O)(=O)c3ccccc3)C(c3cccc([N+](=O)[O-])c3)C2)cc1 (configuration not stated),i
COc1ccc(NCCNC(=O)c2ccc(Cl)cc2)c([N+](=O)[O-])c1,32%*
COCCN(CC(O)Cn1c2ccccc2c2ccccc21)S(C)(=O)=O (configuration not stated),i
CC1=NOC(C)(CNC(=O)c2cc(C)nc3ccc(C)cc23)C1 (configuration not stated),i
COc1ccc(C(=O)CCC(=O)Nc2ccc(C)cc2)cc1,i
O=c1nc(-c2ccccc2)cc(-c2ccc(Br)cc2)[nH]1,i
Cc1ccccc1Oc1ccc(N2C(=O)C3C4C=CC(C5CC45)C3C2=O)cc1 (configuration not stated),i
O=S(=O)(Nc1cnc2ccccc2c1)c1ccc(F)cc1,i
Cc1ccc(-c2csc(/C(C#N)=C\c3ccc(C)o3)n2)cc1,51%*
COc1cccc(C(=O)Nc2ccc(Nc3nc(C)cc(Nc4ccc(C)cc4)n3)cc2)c1OC,i
CCOCC(=O)Nc1c(C(=O)Nc2cccc(F)c2)oc2ccccc12,i
CC(=O)Nc1ccc(NC(=O)CC(c2ccccc2)c2ccccc2)cc1,i
O=C(Cn1cnc2ccccc2c1=O)Nc1cccc(Cl)c1,i
COc1ccc(N=Cc2cccc(OC)c2O)c(OC)c1,i
CC1=NN(c2ccccc2)C(=O)/C1=C/c1cccc(Br)c1,i
CCC(NC1CCN(c2ccccc2F)CC1)c1ccccn1 (configuration not stated),i
CCn1ccnc1CN1CC[C@@H](c2ccc3c(c2)OCO3)[C@H](O)C1,i
Cc1c(N=Cc2cc([N+](=O)[O-])c(Cl)cc2Cl)c(=O)n(-c2ccccc2)n1C,i
CCOC(=O)C1(CC2CC2)CCN(Cc2ccccc2C(F)(F)F)CC1,i
